For 8 molecules, outcome and AC50 results are on record in PubChem BioAssay (EPA / NIEHS).

Assay [1] concerns the target Nuclear respiratory factor 1 (Homo sapiens) (UniProt Q16656). Nature of the assay: ATG_NRF1_CIS: Attagene CIS-FACTORIAL HepG2 Assay for human Nuclear Respiratory Factor 1 (NRF1) Orphan Gene (AID 2282987). Particulars: HepG2 NRF1 cis-element reporter, Attagene multiplex; actives raise or lower the signal. An outline of the steps:
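Endogenous factor activity was captured via cis-element-driven reporter transcripts in HepG2 cells. Following 24 h chemical treatment, transcripts were quantified by RT-PCR and capillary electrophoresis.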

Assay [2] can be described thus: ATG_NFI_CIS: Attagene CIS-FACTORIAL HepG2 Assay for human Nuclear Factor I (NFI) (AID 2282989). Particulars: HepG2 cis-regulatory reporter, NFI response element transcription; actives raise or lower the signal. An outline of the steps: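 HepG2, transient MRTU, 24 h exposure; RNA→cDNA→PCR→FAM label→HpaI→CE fluorescence. Bidirectional fit, DMSO = baseline.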
The target in assay [3] is Myc proto-oncogene protein (Homo sapiens) (UniProt P01106). Nature of the assay: ATG_Myc_CIS: Attagene CIS-FACTORIAL HepG2 Assay for human Myelocytomatosis (Myc) Proto-Oncogene Transcription Factor (AID 2282990). The following applies: HepG2, Attagene cis-reporter transcription factor activity; actives raise or lower the signal. The gist of the method:
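HepG2, transient MRTU transfection (cis promoters, endogenous TFs); 24 h dosing; TriZol RNA → oligo(dT) RT → PCR → 6-FAM primer extension → HpaI cut → CE. Bidirectional fit vs DMSO.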

Assay [4] can be described thus: ATG_NF_kB_CIS: Attagene CIS-FACTORIAL HepG2 Assay for human Nuclear Factor Kappa B (NF-kB) (AID 2282991). Particulars: HepG2 Attagene cis-factorial NF-kB reporter mRNA; actives raise or lower the signal. An outline of the steps: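 After 24 h compound incubation, transfected HepG2 cells yield total RNA; reporter cDNA is PCR-amplified, end-labelled with 6-FAM, HpaI-digested and analysed on a genetic analyser. Endogenous factor activity, DMSO-referenced bidirectional fit.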

Assay [5] is described as follows: ATG_NRF2_ARE_CIS: Attagene CIS-FACTORIAL HepG2 Assay for human Nuclear Factor Erythroid 2 Related Factor 2 (NFR2) response to Antioxidant Response Elements (ARE) (AID 2282992).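 As to AC50: reporter mRNA level measured by RT-PCR and capillary electrophoresis fluorescence.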 Particulars: HepG2 Attagene ARE/NRF2 reporter, transcription factor activity; actives raise or lower the signal. An outline of the steps:
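Cis-factorial assay: transfected HepG2 reporter library, 24 h dosing, mRNA readout via RT-PCR/CE; DMSO-referenced bidirectional analysis.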

Assay [6] is described as follows: ATG_Oct_MLP_CIS: Attagene CIS-FACTORIAL HepG2 Assay for human Octamer-Binding Transcription Factor (Oct) (AID 2282993). The following applies: HepG2 Attagene cis-factorial Oct reporter, mRNA; actives raise or lower the signal. The gist of the method:
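Multiplexed cis-reporter assay in human liver HepG2 cells, 24 h incubation. Reporter RNA amplified and labelled, then resolved by capillary electrophoresis; DMSO serves as negative control and baseline.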

In assay [7] the target is Cellular tumor antigen p53 (Homo sapiens) (UniProt P04637). Nature of the assay: ATG_p53_CIS: Attagene CIS-FACTORIAL HepG2 Assay for human p53 Transcription Factor (AID 2282994). The following applies: HepG2 p53 cis-element reporter, Attagene mRNA; actives raise or lower the signal. An outline of the steps: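 Using HepG2 hepatoma cells carrying cis-acting multiplexed reporters, mRNA induction is detected after a 24 h exposure. Gain- and loss-of-signal responses are fitted relative to DMSO-treated cells.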
Cellular tumor antigen p53 (Homo sapiens), sequence (P04637 whole entry, looked up): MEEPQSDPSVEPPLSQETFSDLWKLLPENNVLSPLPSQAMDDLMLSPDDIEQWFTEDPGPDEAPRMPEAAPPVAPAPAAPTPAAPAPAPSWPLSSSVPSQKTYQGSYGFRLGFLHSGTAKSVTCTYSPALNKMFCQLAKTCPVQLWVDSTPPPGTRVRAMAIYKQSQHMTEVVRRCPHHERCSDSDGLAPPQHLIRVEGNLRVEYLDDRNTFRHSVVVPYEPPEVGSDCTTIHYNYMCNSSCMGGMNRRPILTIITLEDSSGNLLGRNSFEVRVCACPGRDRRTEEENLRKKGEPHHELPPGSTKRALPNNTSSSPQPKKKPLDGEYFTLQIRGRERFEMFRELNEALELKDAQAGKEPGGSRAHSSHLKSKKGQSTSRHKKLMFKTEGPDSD

Assay [8] in a line: BSK_3C_TissueFactor: BioMAP Diversity Plus: 3C Assay for Tissue Factor Biomarker Activity (AID 2282997). Particulars: BioMAP 3C HUVEC, tissue factor biomarker readout; actives raise or lower the signal. An outline of the steps: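 Human vascular primary cells (umbilical vein endothelium) received test chemical; Tissue Factor was determined by ELISA at 24 h, and both gain and loss of signal versus DMSO were fitted.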

Assay [9] is described as follows: BSK_3C_uPAR: BioMAP Diversity Plus: 3C Assay for Urokinase-type plasminogen activator receptor (uPAR) Biomarker Activity (AID 2282998). The following applies: BioMAP 3C HUVEC, uPAR biomarker ELISA; actives raise or lower the signal. An outline of the steps:
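Dose primary human umbilical vein endothelial cells, incubate 24 h, measure cell-surface uPAR by ELISA, then fit the signal in both directions against the DMSO negative control.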

Assay [10] can be described thus: BSK_3C_VCAM1: BioMAP Diversity Plus: 3C Assay for Vascular cell adhesion molecule 1 (VCAM1) Biomarker Activity (AID 2282999). The following applies: BioMAP 3C HUVEC, VCAM1 ELISA, cytokine-stimulated; actives raise or lower the signal. An outline of the steps:
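Endothelial cells from human umbilical vein are treated with test chemical. At 24 h, VCAM-1 is measured by ELISA, and responses in either direction are fitted relative to DMSO.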
Background: ELISA stands for enzyme-linked immunosorbent assay.

For assay [11], the target named is human Peroxisome Proliferator-activated Receptor alpha (PPARa), PPARA (gene 5465) (UniProt Q07869). Put plainly: ATG_PPARa_TRANS: Attagene TRANS-FACTORIAL HepG2 Assay for human Peroxisome Proliferator-activated Receptor alpha (PPARa) (AID 2283001; active = hit-call score of the fitted dose curve at least 0.9, where 1 is the maximum). An outline of the steps:
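Reporter transcripts from GAL4-UAS units in transfected HepG2 were quantified 24 h after dosing. Detection used reverse transcription, PCR, fluorescent primer extension and capillary electrophoresis, with DMSO as baseline.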

Assay [12] addresses human Peroxisome Proliferator-activated Receptor delta (PPARd), PPARD (gene 5467) (UniProt Q03181). Put plainly: ATG_PPARd_TRANS: Attagene TRANS-FACTORIAL HepG2 Assay for human Peroxisome Proliferator-activated Receptor delta (PPARd) (AID 2283002; active = hit-call score of the fitted dose curve at least 0.9, where 1 is the maximum). An outline of the steps:
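Transient HepG2 transfection (multiple GAL4-UAS RTUs, chimeric receptor-Gal4); 24 h dosing; total RNA → oligo(dT) RT → PCR → 6-FAM primer extension → HpaI cut → CE. Positive direction vs DMSO.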

Read-out in assay [13]: Intercellular Adhesion Molecule 1 (ICAM1), ICAM1 (gene 3383)
Put plainly: BSK_3C_ICAM1: BioMAP Diversity Plus: 3C Assay for Intercellular Adhesion Molecule 1 (ICAM1) Biomarker Activity (AID 2283003). Particulars: primary human endothelial cells (HUVEC); actives raise or lower the signal. The gist of the method: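 Human vascular endothelial primary cells, 3C conditions, 24 h treatment. ICAM-1 by ELISA.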

Assay [14] addresses Retinoic acid receptor alpha (Homo sapiens) (UniProt P10276). Nature of the assay: ATG_RARa_TRANS: Attagene TRANS-FACTORIAL HepG2 Assay for human Retinoic Acid Receptor alpha (RARa) (AID 2283005; active = hit-call score of the fitted dose curve at least 0.9, where 1 is the maximum). An outline of the steps: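 Reporter transcripts, measured by RT-PCR with fluorescent labeling and capillary electrophoresis after 24 h dosing, reflect activity of an exogenous human RARa–GAL4 fusion in transiently transfected HepG2. Fitted for increase relative to DMSO.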

Assay [15] is described as follows: BSK_3C_Proliferation: Cell Proliferation Assessment in the BioMAP Diversity Plus: 3C Assay (AID 2283006).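 As to AC50: potency may reflect either rise or fall in cell number versus DMSO.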 Particulars: primary human endothelial cells (HUVEC). The gist of the method:
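Proliferation of human vascular endothelial primary cells after 48 h dosing, quantified as SRB-stained protein at 560 nm relative to DMSO.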

Assay [16] has as its target Peroxisome proliferator-activated receptor gamma (Homo sapiens) (UniProt P37231). Nature of the assay: ATG_PPARg_TRANS: Attagene TRANS-FACTORIAL HepG2 Assay for human Peroxisome Proliferator-activated Receptor-gamma (PPARg) (AID 2283007; active = hit-call score of the fitted dose curve at least 0.9, where 1 is the maximum). The gist of the method: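 Liver-derived HepG2 cells expressing an exogenous NR-Gal4 chimera alongside GAL4-UAS reporter genes; 24 h exposure. Fluorescence of reporter RT-PCR products, separated by capillary electrophoresis, gives mRNA induction relative to DMSO.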

The target of assay [17] is Nuclear receptor subfamily 1 group I member 2 (Homo sapiens) (UniProt O75469). Nature of the assay: ATG_PXR_TRANS: Attagene TRANS-FACTORIAL HepG2 Assay for human Pregnane X Receptor (PXR) (AID 2283008; active = hit-call score of the fitted dose curve at least 0.9, where 1 is the maximum). The gist of the method:
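Fluorescence intensity of FAM-labelled, HpaI-digested reporter amplicons, separated by capillary electrophoresis, quantifies induction. HepG2 cells with PXR-Gal4 trans-reporter system were exposed 24 h; DMSO defines baseline.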

The nature of assay [18]: BSK_4H_Eotaxin3: BioMAP Diversity Plus: 4H Assay for Eotaxin 3 Biomarker Activity (AID 2283000). Particulars: primary human endothelial cells (HUVEC); actives raise or lower the signal. An outline of the steps:
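Readout is Eotaxin-3 (CCL26) level by ELISA in primary human umbilical vein endothelial cells harvested 24 h after chemical exposure; activity fitted in both directions against DMSO control.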

Assay [19] deals with human Retinoic Acid Receptor beta (RARb), RARB (gene 5915) (UniProt P10826). Put plainly: ATG_RARb_TRANS: Attagene TRANS-FACTORIAL HepG2 Assay for human Retinoic Acid Receptor beta (AID 2283004; active = hit-call score of the fitted dose curve at least 0.9, where 1 is the maximum). The gist of the method:
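Readout is reporter mRNA induction: RNA reverse-transcribed, PCR-amplified, FAM-labelled, HpaI-cut and resolved by capillary electrophoresis. Transiently transfected HepG2 cells carrying exogenous NR–Gal4 chimeras were dosed for 24 h; activity fitted upward relative to DMSO.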

Each structure is given as a SMILES string. Records with an inconclusive call do not appear. Activity calls are given as the source filed them. The calls were made as follows, unless noted: active = hit-call score of the fitted dose curve at least 0.9, where 1 is the maximum; inactive = score below 0.9.

human Peroxisome Proliferator-activated Receptor delta (PPARd), PPARD (gene 5467), sequence (Q03181 whole entry, looked up, the tested form may be a part): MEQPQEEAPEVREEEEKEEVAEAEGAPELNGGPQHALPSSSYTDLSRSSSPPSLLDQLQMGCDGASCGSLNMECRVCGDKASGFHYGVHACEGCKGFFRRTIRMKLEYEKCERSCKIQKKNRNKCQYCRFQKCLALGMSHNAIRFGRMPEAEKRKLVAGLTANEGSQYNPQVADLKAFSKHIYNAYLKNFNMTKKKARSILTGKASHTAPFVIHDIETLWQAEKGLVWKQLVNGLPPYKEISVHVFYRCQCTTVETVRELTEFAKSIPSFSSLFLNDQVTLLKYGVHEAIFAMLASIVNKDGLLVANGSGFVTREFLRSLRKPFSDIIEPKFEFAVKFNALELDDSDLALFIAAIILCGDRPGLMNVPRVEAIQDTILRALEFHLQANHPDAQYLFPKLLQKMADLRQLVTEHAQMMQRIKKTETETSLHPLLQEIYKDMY
human Peroxisome Proliferator-activated Receptor alpha (PPARa), PPARA (gene 5465), sequence (Q07869 whole entry, looked up, the tested form may be a part): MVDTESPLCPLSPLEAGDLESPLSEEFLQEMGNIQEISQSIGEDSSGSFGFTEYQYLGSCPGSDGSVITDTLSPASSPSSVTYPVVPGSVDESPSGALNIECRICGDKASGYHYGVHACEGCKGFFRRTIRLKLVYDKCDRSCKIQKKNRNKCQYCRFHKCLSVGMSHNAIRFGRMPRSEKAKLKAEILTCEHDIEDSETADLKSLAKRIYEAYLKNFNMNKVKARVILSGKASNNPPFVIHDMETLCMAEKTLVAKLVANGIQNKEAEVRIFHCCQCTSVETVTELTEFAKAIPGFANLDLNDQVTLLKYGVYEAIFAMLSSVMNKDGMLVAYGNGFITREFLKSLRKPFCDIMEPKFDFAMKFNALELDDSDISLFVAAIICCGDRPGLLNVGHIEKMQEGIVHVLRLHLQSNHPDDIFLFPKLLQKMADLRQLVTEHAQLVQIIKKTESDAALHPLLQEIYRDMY
Myc proto-oncogene protein (Homo sapiens), sequence (P01106 whole entry, looked up): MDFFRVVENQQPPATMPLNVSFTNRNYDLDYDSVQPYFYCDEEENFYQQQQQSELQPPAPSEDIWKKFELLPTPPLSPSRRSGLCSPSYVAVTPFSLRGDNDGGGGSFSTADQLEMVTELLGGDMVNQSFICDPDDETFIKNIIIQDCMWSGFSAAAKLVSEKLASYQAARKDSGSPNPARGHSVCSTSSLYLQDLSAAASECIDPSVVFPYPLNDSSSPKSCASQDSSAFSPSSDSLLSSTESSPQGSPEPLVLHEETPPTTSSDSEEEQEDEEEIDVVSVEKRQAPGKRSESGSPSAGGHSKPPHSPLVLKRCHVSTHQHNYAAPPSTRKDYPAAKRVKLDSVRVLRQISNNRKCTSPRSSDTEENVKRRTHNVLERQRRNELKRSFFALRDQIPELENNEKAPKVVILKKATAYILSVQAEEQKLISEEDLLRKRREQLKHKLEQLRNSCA
Nuclear receptor subfamily 1 group I member 2 (Homo sapiens), sequence (O75469 whole entry, looked up, the tested form may be a part): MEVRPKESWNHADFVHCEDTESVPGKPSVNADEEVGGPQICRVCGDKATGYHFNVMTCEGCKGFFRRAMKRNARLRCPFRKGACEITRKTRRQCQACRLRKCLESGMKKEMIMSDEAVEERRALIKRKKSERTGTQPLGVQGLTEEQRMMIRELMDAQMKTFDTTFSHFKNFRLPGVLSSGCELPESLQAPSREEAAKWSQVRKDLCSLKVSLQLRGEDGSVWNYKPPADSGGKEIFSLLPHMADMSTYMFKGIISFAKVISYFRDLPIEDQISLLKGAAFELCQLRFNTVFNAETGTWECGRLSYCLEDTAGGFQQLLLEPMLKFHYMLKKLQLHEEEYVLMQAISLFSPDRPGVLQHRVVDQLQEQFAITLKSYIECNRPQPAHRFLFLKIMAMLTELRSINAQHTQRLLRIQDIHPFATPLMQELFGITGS
Peroxisome proliferator-activated receptor gamma (Homo sapiens), sequence (P37231 whole entry, looked up, the tested form may be a part): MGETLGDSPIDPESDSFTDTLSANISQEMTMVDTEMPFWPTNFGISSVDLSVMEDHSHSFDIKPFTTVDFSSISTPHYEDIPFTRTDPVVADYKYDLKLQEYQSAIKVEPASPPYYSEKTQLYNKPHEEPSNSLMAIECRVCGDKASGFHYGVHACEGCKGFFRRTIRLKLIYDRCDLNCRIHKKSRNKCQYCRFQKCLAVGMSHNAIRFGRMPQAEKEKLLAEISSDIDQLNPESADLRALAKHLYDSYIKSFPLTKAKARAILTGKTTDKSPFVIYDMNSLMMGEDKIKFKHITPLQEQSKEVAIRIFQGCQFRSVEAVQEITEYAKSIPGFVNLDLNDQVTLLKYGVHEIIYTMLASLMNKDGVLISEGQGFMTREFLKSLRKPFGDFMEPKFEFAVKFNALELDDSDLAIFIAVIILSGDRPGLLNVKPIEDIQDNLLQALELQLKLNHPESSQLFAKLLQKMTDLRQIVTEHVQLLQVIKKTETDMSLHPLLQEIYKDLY
Nuclear respiratory factor 1 (Homo sapiens), sequence (Q16656 whole entry, looked up): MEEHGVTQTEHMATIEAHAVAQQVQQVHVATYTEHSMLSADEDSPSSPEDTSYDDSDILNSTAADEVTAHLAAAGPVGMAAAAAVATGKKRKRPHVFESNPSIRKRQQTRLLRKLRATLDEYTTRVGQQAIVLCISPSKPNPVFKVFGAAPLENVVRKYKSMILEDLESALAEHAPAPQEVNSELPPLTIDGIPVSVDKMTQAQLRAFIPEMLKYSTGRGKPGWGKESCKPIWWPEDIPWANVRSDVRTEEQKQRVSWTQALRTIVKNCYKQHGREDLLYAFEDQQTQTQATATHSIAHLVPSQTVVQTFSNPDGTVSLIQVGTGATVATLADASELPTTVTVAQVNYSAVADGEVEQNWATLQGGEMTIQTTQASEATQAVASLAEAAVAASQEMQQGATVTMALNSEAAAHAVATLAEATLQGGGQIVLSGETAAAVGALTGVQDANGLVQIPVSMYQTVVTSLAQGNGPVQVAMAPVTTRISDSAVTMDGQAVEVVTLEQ
Retinoic acid receptor alpha (Homo sapiens), sequence (P10276 whole entry, looked up, the tested form may be a part): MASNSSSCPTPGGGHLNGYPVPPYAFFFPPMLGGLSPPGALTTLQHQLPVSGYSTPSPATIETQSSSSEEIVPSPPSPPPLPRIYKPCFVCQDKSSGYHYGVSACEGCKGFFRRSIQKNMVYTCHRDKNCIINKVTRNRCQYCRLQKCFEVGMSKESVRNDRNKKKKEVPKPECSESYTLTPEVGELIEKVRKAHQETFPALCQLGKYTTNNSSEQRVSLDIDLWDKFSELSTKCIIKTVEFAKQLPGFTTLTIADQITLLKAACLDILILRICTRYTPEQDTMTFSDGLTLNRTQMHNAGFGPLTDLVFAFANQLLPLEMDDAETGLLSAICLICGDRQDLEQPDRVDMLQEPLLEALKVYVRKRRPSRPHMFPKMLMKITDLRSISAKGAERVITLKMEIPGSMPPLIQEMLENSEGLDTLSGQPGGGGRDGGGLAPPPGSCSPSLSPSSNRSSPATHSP
human Retinoic Acid Receptor beta (RARb), RARB (gene 5915), sequence (P10826 whole entry, looked up, the tested form may be a part): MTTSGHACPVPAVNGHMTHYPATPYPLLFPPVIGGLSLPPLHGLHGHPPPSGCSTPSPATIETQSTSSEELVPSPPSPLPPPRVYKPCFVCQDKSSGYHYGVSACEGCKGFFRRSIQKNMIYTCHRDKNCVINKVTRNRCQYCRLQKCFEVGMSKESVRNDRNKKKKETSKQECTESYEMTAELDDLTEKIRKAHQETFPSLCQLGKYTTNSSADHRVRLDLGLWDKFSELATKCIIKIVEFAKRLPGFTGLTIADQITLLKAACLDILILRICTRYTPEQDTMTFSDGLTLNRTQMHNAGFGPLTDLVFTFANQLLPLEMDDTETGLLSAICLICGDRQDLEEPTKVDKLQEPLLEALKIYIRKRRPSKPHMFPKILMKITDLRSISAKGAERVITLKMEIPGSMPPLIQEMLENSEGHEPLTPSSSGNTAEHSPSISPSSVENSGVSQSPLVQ

Regarding `CC(=O)[O][Hg][c]1ccccc1`, the call in assay [1], in [3], in assay [4], in [7], in [11] and in [12] was inactive. Besides, the molecule was classed as inactive in assay [14], in assay [16] and in assay [17]. The AC50 in assay [2] was 3.71 µM (active); in [5], 2.24 µM (active); in assay [6] it was 2.5 µM (active); in assay [8], 2.59 µM (active); in [9], 1.17 µM (active); in [10], 2.36 µM (active). Moreover, the AC50 is 2.69 µM (active) in assay [13] and 1.18 µM (active) in assay [15].
On to `CC(C)(C)c1cc(O)ccc1O`, for which the outcome in [1], in assay [2], in assay [3], in assay [4], in assay [7] and in assay [8] was inactive. The result in [9], in [11] and in assay [13] was inactive. In addition, the AC50 in [5] is 9.05 µM (active); in assay [6], 129 µM (active); in assay [10], 28.1 µM (active); in assay [15], 9.85 µM (active); in assay [16], 52.5 µM (active); in assay [17], 3.34 µM (active).
With `Nc1ccc(N=Nc2ccc(-c3ccc(N=Nc4c(S(=O)(=O)O)cc5cc(S(=O)(=O)O)c(N=Nc6ccccc6)c(O)c5c4N)cc3)cc2)c(N)c1`, the outcome in assay [1], in [2], in assay [3], in [4], in assay [5] and in assay [6] was inactive. The molecule was classed as inactive in [7], in assay [11], in assay [12], in [14], in assay [16] and in assay [17].
As to `CCSC(C)CC1CC(=O)C(C(CC)=NOC/C=C/Cl)=C(O)C1` (stereo unspecified), the outcome in [1], in [2], in [3], in assay [4], in assay [5] and in [6] was inactive. The call in assay [7], in assay [8], in assay [9], in [10], in assay [13] and in assay [14] was inactive. In addition, the result in assay [15] was inactive. Further, the figures for the AC50 in assay [16] and in [17] were 35.3 µM (active) and 7.44 µM (active), respectively.
As for `COP(=S)(OC)Oc1c(Cl)cc(C)cc1Cl`, the molecule was called inactive in assay [1], in [2], in assay [3], in [4], in [6] and in assay [7]. Besides, the result in [8], in [9], in assay [10], in assay [11], in assay [12] and in assay [16] was inactive. Further, the AC50 in assay [5] was 29.2 µM (active); in [18], 5.75 µM (active); in [15], 20 µM (active); in [17], 6.51 µM (active).
In the case of `Cl/C=C/Cl`, the result in [1], in assay [2], in assay [3], in assay [4], in [5] and in assay [6] was inactive. Further, the outcome in assay [7] was inactive.
With `NNC(=S)NN`, the outcome in [1], in assay [2], in [3], in [4], in [5] and in assay [6] was inactive. For the same molecule, the call in assay [7] was inactive.
`BrCCBr`: the molecule was called inactive in assay [1], in [2], in [3], in assay [4], in assay [5] and in assay [6]. In addition, the call in [7], in assay [8], in [9], in [10], in assay [11] and in assay [12] was inactive. Besides, the call in assay [19], in [14], in assay [15], in [16] and in assay [17] was inactive.

As a reminder, the AC50 is the concentration giving half of the maximal activity seen.
